High-throughput results from PubChem.
Sampled rows, rich in hits. Any-hit rate of the full collection: about 12%.
Sfp PPTase inh: blocks B. subtilis Sfp PPTase activity; Biochemical Sfp PPTase activity, qHTS; Potency, µM, inactives show largest response in the series, negative = inhibition, hits mostly inhibitors; hit rate 3.5% among 310,000;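 further: the enzyme is Sfp with the accession as filed and its product quenches rhodamine fluorescence; 0% = enzyme reaction without inhibitor and -100% = no enzyme wells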
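With Hepes-Na pH 7.6 buffer containing 10 mM MgCl2, Sfp (15 nM) modified BHQ-2-YbbR (12.5 uM) using rhodamine-CoA (5 uM). Two reads 30 minutes apart at 525/598 nm yielded each well's rate.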
HP1b chromo inh: HP1-beta chromodomain-methylated histone interaction inhibition; P83916; hit rate 0.56% among 390,000; AID 540317; Potency, µM (top dose mostly 114 µM), inactives show at the highest dose activity change, negative = inhibition, actives largely listed as inhibitors; AlphaScreen HP1-beta / biotin-H3K9me3 peptide binding; further: nearly all actives have a fitted effect of over 70% in size
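Compound inhibition of the preformed complex between 50 nM HP1-beta and 50 nM biotinylated H3K9me3 peptide was read by AlphaScreen. Buffer was PBS pH 7.4 with 0.01% Tween-20. Incubations ran 30 min at room temperature, with 10 ug/mL donor/acceptor beads.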
JMJD2A Tudor inh: inhibitors of human JMJD2A Tudor domain | AlphaScreen JMJD2A-Tudor / H3K4me3 peptide binding | Potency, µM (titrated, usually from 114 µM), for inactives: at the top dose activity change, negative = inhibition, most hits filed as inhibitors | O75164 | hit rate 4.4% among 390,000 | AID 504339; further: on the % scale 0 is the no-effect control and ±100 the full control effect; nearly all actives have a fitted effect of over 50% in size
G9a block: G9a (human) methyltransferase inhibition; G9a H3K9 monomethylation, AlphaScreen, 2 h; Potency, µM (highest dose often 102 µM), for inactives: at the top dose activity, negative = inhibition, most hits filed as inhibitors; hit rate 8.8% among 350,000; AID 504332; further: on the % scale 0 is the no-effect control and ±100 the full control effect; nearly all actives have a fitted effect of over 75% in size
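Methyltransferase reactions run at room temperature for 2 h (20 nM enzyme, 500 nM biotin-H3K9 peptide, 20 uM SAM) after a 15 min compound preincubation; product detected by AlphaScreen beads and anti-H3K9me1 antibody.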
L3MBTL1 block: L3MBTL1 (human) inhibition | AlphaScreen L3MBTL1–H3K9me1 peptide binding | Potency, µM (doses to about 57.1 µM), inactives show at the highest dose activity, negative = inhibition, most hits filed as inhibitors | hit rate 0.66% among 230,000 | Q9Y468; further: on the % scale 0 is the no-effect control and ±100 the full control effect; nearly all actives have a fitted effect of over 60% in size
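Displacement of a biotinylated histone H3(1-15) peptide monomethylated at Lys9 (75 nM) from L3MBTL1 (50 nM) was measured by AlphaScreen after a 30 min room-temperature compound incubation; cefsulodin titration served as intraplate control.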
BAZ2B block: inhibitors of human BAZ2B bromodomain | Q9UIF8 | AlphaScreen BAZ2B-H3K14Ac peptide displacement | Potency, µM (series often up to 114 µM), without a hit: top-dose activity change, negative = inhibition, most hits filed as inhibitors | hit rate 4.4% among 360,000; further: on the % scale 0 is the no-effect control and ±100 the full control effect; nearly all actives have a fitted effect of over 60% in size
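Complex of BAZ2B and biotin-H3K14Ac (50 nM apiece) forms over 30 min at RT, then faces library compounds up to 110 uM for another 30 min; AlphaScreen beads added, 20 min dark incubation, luminescence read.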
The depositor's hits bear a star; ? = inconclusive; · = no result given; ! = repeats disagree; [ ] = remark or other dose. The call rests on the fitted dose curve; in most records, active means well fitted curve in the direction sought with a large enough effect; inconclusive means small, poorly fitted or top-dose-only effect, or another doubt; inactive means no such curve, though single readings can be large; an effect the other way counts as inactive or inconclusive. Potency means the concentration at half of the fitted maximal effect.

SMILES	Sfp PPTase inh	HP1b chromo inh	JMJD2A Tudor inh	G9a block	L3MBTL1 block	BAZ2B block
O=C(N/N=C/c1ccncc1)c1ccccc1	20%	9%	3%	5%[0.501 µM]	1%	6%
C/C(=N\Nc1ccccc1C(=O)O)c1ccncc1	2%	38%	-7%	?	·	-15%
COc1cc(SC)ccc1C(=O)N1CCN(c2ccccc2F)CC1	21%	-12%	?	-1%	-7%	-20%
O=C(COc1ccccc1)NC1C(=O)N2C(C(=O)O)=C(Cl)CSC12 (centres undefined)	-18%	0%	79µM*	35µM*	-5%	79µM*
COC(=O)c1sc2nc(SCc3ccccc3C)n(N)c(=O)c2c1C	5%	31%	9%	11%	3%	5%
COc1cc(S(=O)(=O)NCc2ccccn2)ccc1Cl	7%	1%	32µM*	25%[59 µM]	-6%	-2%
CC(=O)N1CCN(c2ccc([N+](=O)[O-])cc2)CC1	1%	-18%	-10%	7%	-1%	-3%
O=C(O)c1cc(N=Nc2c(O)ccc3ccccc23)cc(C(=O)O)c1	12%	?	28µM*	?	-6%	?
CCc1nc(Nc2ccc(F)cc2)c2oc3ccccc3c2n1	-7%	43%	1%	45µM*	·	0%
CC(C)c1nnc(NC(=O)c2cccnc2)s1	-2%	8%	-2%	-35%[59 µM]	·	-6%
COc1cccc(C(=O)N2CCN(C3CCCCC3)CC2)c1	-42%	-24%	11µM*	·	4%	?
CN(C)c1ccc(/C=C/c2ccc3c4ccccc4ccc3[n+]2-c2ccccc2)cc1	14µM*	11µM*	8.9µM*	16µM*	?	7.9µM*
CCOC(=O)N1CC=C2C(C#N)=C(N)C(C#N)(C#N)[C@H](c3ccsc3)[C@H]2C1	-6%	41%	-4%	45µM*	7%	-4%
COc1ccc(C(=O)c2no[n+]([O-])c2C(=O)c2ccc(OC)cc2)cc1	-13%	-24%	?	8.9µM*	2%	-9%
CCc1nn(C(C)C(=O)NC2CCCCCC2)c(=O)c2cc3occc3n12 (centres undefined)	15%	-4%	-23%	33%	·	-22%
CC(=O)[C@H]1CC[C@H]2[C@@H]3C=CC4=CC(=O)CC[C@@]4(C)[C@H]3CC[C@]12C	22%	·	·	9%[21.5 µM]	·	·
CCN(CC)c1ccc(NC(=O)CSc2nc3nc(C)cc(C)c3c(=O)[nH]2)cc1	·	?	45µM*	40µM*	-9%	45µM*
Fc1ccc(CN2CCN(c3ncccn3)CC2)cc1	-14%	?	10µM*	10µM*	·	?
Fc1ccc(F)c(CN2CCN(c3ncccn3)CC2)c1	5%	15%	-21%	-10%[59 µM]	10%	-35%
CN1CC[C@H](CN2c3ccccc3Sc3ccccc32)C1	4%	·	·	16µM*	·	·
CCOC(=O)c1sc(NC(=O)CSc2nnc(-c3ccco3)n2CC)c(C(=O)OCC)c1C	25µM*	-9%	-34%	18µM*	-3%	?
COCCCNC(=O)Cn1c(=O)nc(-c2ccccc2)c2ccccc21	·	41%	-1%	25%[59 µM]	·	-3%
Cc1ccc2[nH]c(C(=O)Nc3ccc(F)cc3)cc2c1	22%	32%	-8%	27%[0.501 µM]	-7%[2.29 µM]	-6%
c1nc(NCCCN2CCOCC2)c2cc(-c3ccc4c(c3)OCO4)ccc2n1	·	·	-28%	·	·	·
O=C(c1ccc(S(=O)(=O)Nc2ccccc2)cc1)N1CCC1	·	17%	-2%	-3%	11%	-5%
Cc1ccnc2c1ccc1c(C)ccnc12	·	48%	7.1µM*	?	-86%	4.5µM*
CC(C)C(NC(=O)C(Cc1ccc(O)cc1)NC(=O)C(NC(=O)C(F)(F)F)C(C)C)C(=O)O (centres undefined)	12%	·	·	·	·	·
